Measured values as given in PubChem BioAssay AID504850 (National Center for Advancing Translational Sciences (NCATS), 2011).
In all, about 2,300 compounds went through this assay and about 1,200 (52%) were called active. Another 34% or so got no clear call; they are omitted. So high a share suggests a set chosen from earlier hits. Some of the results follow. Values without a mark were called inactive. Calls follow the shape of the dose curve; as a rule, active = well fitted inhibition curve with a large enough effect; inconclusive = small, poorly fitted or top-dose-only effect, or effect the other way; inactive = no such curve, though single readings can be large or run the other way.

test: Confirmation screen for delayed death inhibitors of the malarial parasite plastid, 48 hour incubation; also: nearly all actives have a fitted effect of over 65% in size; conditions: P. falciparum-infected erythrocytes, luciferase growth; series mostly up to 28.7 µM; activity change, negative = inhibition: at the top concentration
Procedure, shortened: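 Erythrocytes infected with luciferase-expressing P. falciparum (2% hematocrit, 0.1% parasitemia) incubated with compounds 48 hours at 37 C, 5% CO2, in RPMI/Albumax. Growth inhibition scored as reduced luminescence after detection reagent.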
% is scaled to controls: 0 for no effect and ±100 for the full control effect; potency is read from the fitted curve at half-maximal effect.

SMILES	Potency	activity change, negative = inhibition
O=S(=O)(c1ccc(Cl)c(Cl)c1)c1snnc1-c1ccccc1	12.6 µM (active)	
CCC(=O)NC(=S)Nc1ccc(NC(=O)c2ccc(C)c([N+](=O)[O-])c2)cc1	14.1 µM (active)	
O=C(NC1CCCCC1)C(c1ccncc1)N(Cc1ccccc1)C(=O)c1ccc(-c2ccccc2)[nH]1 (stereo not drawn)	4.47 µM (active)	
CCOc1ccccc1N(CC(=O)Nc1ccc(S(=O)(=O)N2CCCC2)cc1)S(C)(=O)=O	12.6 µM (active)	
O=C(/C=C/c1ccccc1Cl)c1ccccc(=O)c1O	10 µM (active)	
Cc1c(NC(=O)CSc2nnc3c4ccccc4n(CCc4ccccc4)c3n2)c(=O)n(-c2ccccc2)n1C	11.2 µM (active)	
O=C(CN(c1ccc2c(c1)OCCO2)S(=O)(=O)c1ccccc1)NCc1ccc(Cl)cc1	7.94 µM (active)	
Fc1cccc(CNc2ncnc3ccc(-c4ccc5c(c4)OCO5)cc23)c1	10 µM (active)	
Cc1nn(Cc2ccccc2Cl)c(C)c1C(=O)Nc1nnc(C2CC2)s1	11.2 µM (active)	
Cc1cccc(C)c1Nc1c(-c2ccc(N3CCOCC3)cc2)nc2ncccn12	12.6 µM (active)	
CCOC(=O)C1=C(NC(=S)NC(=O)c2ccccc2)c2ccccc2CC1(C)CC (stereo not drawn)	11.2 µM (active)	
O=[N+]([O-])c1ccc(N2CCN(c3ccccc3)CC2)nc1		24.3%
Cc1occc1C(=O)NC1CCCN(Cc2ccc(CC(C)C)cc2)C1 (stereo not drawn)	14.1 µM (active)	
CCCCNC(=O)c1onc(CSc2ccc(Cl)cc2)c1C(=O)O		-7.43%
CCc1ccc(C2c3[nH]c4ccccc4c3CCN2C(=O)c2cc(C)nn2C)cc1 (stereo not drawn)	5.01 µM (active)	
O=C(Nc1ccc(O)cc1)C1CC=CCC1 (stereo not drawn)	7.94 µM (active)	
Cc1nc(-c2ccc(S(=O)(=O)N3CCCN(CCc4ccccc4)CC3)s2)cs1	10 µM (active)	
Cc1onc(-c2c(Cl)cccc2Cl)c1C(=O)Nc1nc(C(C)(C)C)cs1	11.2 µM (active)	
Nc1ccc(-c2c3ccc(=O)cc-3oc3cc(O)ccc23)c(C(=O)O)c1		3.65%
CCCc1nnc(NC(=O)c2nc(S(=O)(=O)Cc3cccc(C)c3)ncc2Cl)s1		-23.9%

SMILES	Potency	activity change, negative = inhibition
CCN(CC)C1=N/C(=C\c2ccc(OC)cc2)C(=O)N1c1ccccc1	14.1 µM (active)	
O=C(c1cccc(S(=O)(=O)N2CCc3ccccc32)c1)N1CCN(c2ccccc2)CC1	14.1 µM (active)	
C=CCN=c1scc(-c2ccc(F)cc2)n1/N=C/c1ccccn1	6.31 µM (active)	
CO[C@@H]1[C@@H](OC2OC(C)C(OC3CC(C)(O)C(OC(=O)CC(C)C)C(C)O3)C(N(C)C)C2O)[C@@H](CC=O)C[C@@H](C)C(=O)/C=C\C2O[C@H]2C[C@@H](C)OC(=O)C[C@H]1OC(C)=O (stereo partly drawn)	7.08 µM (active)	
CCCc1c(NC(=O)Nc2ccc(F)cc2)cnn1-c1ccc(Cl)cc1	12.6 µM (active)	
Cc1ccc(N(Cc2ccco2)C(=O)c2ccc(N3CCCCC3)c([N+](=O)[O-])c2)cc1	11.2 µM (active)	
Cc1c(OC(C)C(=O)NCC2CCC(C(=O)O)CC2)ccc2c1oc(=O)c1ccccc12 (stereo not drawn)	14.1 µM (active)	
Cc1ccc(S(=O)(=O)N(C)C)cc1NC(=O)c1cncc(Br)c1	8.91 µM (active)	
C#Cc1ccc(CN2CCN(CCCc3ccccc3)C(CCO)C2)cc1 (stereo not drawn)	11.2 µM (active)	
O=C(N1CCOCC1)N1c2ccccc2Sc2ccccc21		-18.4%
CCc1ccc(-c2nc3ccc(Br)cc3c(C(=O)O)c2C)s1		-27.6%
CC1(C)CC(=O)C=C(NC2=CC3OC(c4ccccc4)OCC3OC2=O)C1 (stereo not drawn)		6.44%
CCN1CCCC1CNC(=O)CS(=O)(=O)Cc1nc(-c2ccccc2C)oc1C (stereo not drawn)	11.2 µM (active)	
Cc1cc(Sc2nnc(N)s2)c2ccccc2n1	10 µM (active)	
Nc1ccc2nc(-c3ccc(-c4nc5ccc(N)cc5[nH]4)cc3)[nH]c2c1	7.08 µM (active)	
Cc1ccc2c(c1)c1c3n2CCN(C(=O)CCl)C3CCC1 (stereo not drawn)	12.6 µM (active)	
O=C(NC(Cc1c[nH]c2ccccc12)C(=O)Nc1ccc(F)cc1)c1cccs1 (stereo not drawn)	7.08 µM (active)	
Cc1cccc(C2Nc3ccccc3C(=O)N2c2ccccc2)n1 (stereo not drawn)		-25.3%
CC(C)Cc1ccc(C(=O)Nc2ccc(Cc3ccncc3)cc2)o1	12.6 µM (active)	
COc1ccccc1OCC(=O)NNc1c2ccccc2nc2ccccc12	10 µM (active)	

SMILES	Potency	activity change, negative = inhibition
COC(=O)c1ccc(COc2ccccc2/C=N/O)o1		-21.8%
O=C(N/N=C(\CC(=O)c1cccs1)C(F)(F)F)c1ccncc1		-11.5%
CN(C)S(=O)(=O)c1cc(NC(=O)c2cc(=O)c3ccccc3o2)ccc1Cl	11.2 µM (active)	
CC(=O)Nc1sc2c(c1-c1nc3ccccc3s1)CCN(C(C)C)C2	4.47 µM (active)	
C=CCNC(=O)c1onc(CSc2cccc(Cl)c2)c1C(=O)O		6.09%
CCOc1ccccc1NC(=O)c1cc(S(=O)(=O)NCc2ccco2)ccc1F	12.6 µM (active)	
Cc1sc(N/N=C/c2cccnc2)nc1-c1ccccc1	12.6 µM (active)	
Cc1cc(C)c(NC(=O)c2cccc3c2C(=O)N(C2CCCCC2)C3)c(C)c1	10 µM (active)	
Cc1cccc(-n2ncc3c2CCCC3NC(=O)C2=CC(=O)CC(C)(C)O2)c1C (stereo not drawn)	15.8 µM (active)	
CSC1=NC(C)(C)C=C(/C=C/c2ccc(Cl)cc2)N1	10 µM (active)	
O=C(Nc1c2c(nn1-c1ccc([N+](=O)[O-])cc1)CS(=O)(=O)C2)c1cccs1		-46%
S=c1[nH]nc(COc2ccccc2)n1/N=C/C(Cl)=C/c1ccccc1	14.1 µM (active)	
O=C(CSc1nnc(CNc2ccc(F)cc2)o1)c1ccccc1		-19.3%
CN(Cc1ccccc1Cl)C(=O)C1CCC(=O)N(CCc2cccc(F)c2)C1 (stereo not drawn)	11.2 µM (active)	
CC(C)CC1NC(=S)N(Cc2ccccc2)C1=O (stereo not drawn)	5.01 µM (active)	
CC(C)C(=O)N1CCN(c2ccc(NC(=O)c3ccc([N+](=O)[O-])o3)cc2)CC1	8.91 µM (active)	
CC(C)n1nc(C(=O)Nc2cccc(S(=O)(=O)NCc3ccco3)c2)c2ccccc2c1=O	11.2 µM (active)	
CN(C)S(=O)(=O)c1cccc(NC(=O)CSc2cccc3cccnc23)c1	11.2 µM (active)	
